What all share (assay): DAPPL (digital affinity profiling via proximity ligation, sequencing); 10 mM Tris-HCl pH 7.5, 50 mM NaCl, 1 mM DTT, 4% glycerol, room temperature, 30 min; GST-TFs on glutathione beads, 16-mer random dsDNA library, 0.1% formaldehyde crosslink after washing; high values mean tight binding
For one assay, the target named is T1, FEV (Homo sapiens, UniProt Q99581 1-238).
T1 sequence: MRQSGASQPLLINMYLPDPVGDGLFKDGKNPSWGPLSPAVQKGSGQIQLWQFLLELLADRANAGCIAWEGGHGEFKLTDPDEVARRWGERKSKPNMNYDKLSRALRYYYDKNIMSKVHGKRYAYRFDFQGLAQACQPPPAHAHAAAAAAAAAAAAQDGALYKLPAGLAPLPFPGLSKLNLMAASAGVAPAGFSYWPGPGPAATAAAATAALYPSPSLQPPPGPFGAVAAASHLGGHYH
The settings on record: protein: recombinant; tags: N-terminal GST; dsDNA, one strand shown. Summed up: (§1)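 Human transcription factors were made in yeast as GST fusions, captured on glutathione beads and barcoded with DNA. With a tag-only sample included, the pool was incubated with 200 nmole of a random double-stranded 16-mer DNA library in Tris/NaCl/DTT/glycerol buffer at room temperature for 30 min, then crosslinked with 0.1% formaldehyde after washing, ligated by proximity, amplified and sequenced. For binding signal, each hexamer's read frequency for a factor is divided by its frequency for the tag-only sample.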

The next assay addresses ETV5 (Homo sapiens, UniProt P41161 1-510). Conditions: protein: recombinant; tags: N-terminal GST; dsDNA, one strand shown. Summed up: as §1
Another assay concerns the target HSF1 (Homo sapiens, UniProt Q00613 1-529). The settings on record: protein: recombinant; tags: N-terminal GST; chain copies: 3; dsDNA, one strand shown. Summed up: as §1
Another assay deals with T2, SPIC (Homo sapiens, UniProt Q8N5J4 1-248).
T2 sequence: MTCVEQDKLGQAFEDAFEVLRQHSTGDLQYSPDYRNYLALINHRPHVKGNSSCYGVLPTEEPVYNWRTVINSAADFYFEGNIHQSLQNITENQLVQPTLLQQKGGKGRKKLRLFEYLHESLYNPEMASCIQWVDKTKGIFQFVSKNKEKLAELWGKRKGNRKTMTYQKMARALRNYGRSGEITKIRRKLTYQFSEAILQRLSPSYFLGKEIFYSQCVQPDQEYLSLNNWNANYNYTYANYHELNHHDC
Conditions: protein: recombinant; tags: N-terminal GST; dsDNA, one strand shown. Summed up: as §1

The target in a further assay is ELF4 (Homo sapiens, UniProt Q99607 1-663). Conditions: protein: recombinant; tags: N-terminal GST; dsDNA, one strand shown. Summed up:
as §1

The next assay concerns the target T3, ELK4 (Homo sapiens, UniProt P28324-2 1-405).
T3 sequence: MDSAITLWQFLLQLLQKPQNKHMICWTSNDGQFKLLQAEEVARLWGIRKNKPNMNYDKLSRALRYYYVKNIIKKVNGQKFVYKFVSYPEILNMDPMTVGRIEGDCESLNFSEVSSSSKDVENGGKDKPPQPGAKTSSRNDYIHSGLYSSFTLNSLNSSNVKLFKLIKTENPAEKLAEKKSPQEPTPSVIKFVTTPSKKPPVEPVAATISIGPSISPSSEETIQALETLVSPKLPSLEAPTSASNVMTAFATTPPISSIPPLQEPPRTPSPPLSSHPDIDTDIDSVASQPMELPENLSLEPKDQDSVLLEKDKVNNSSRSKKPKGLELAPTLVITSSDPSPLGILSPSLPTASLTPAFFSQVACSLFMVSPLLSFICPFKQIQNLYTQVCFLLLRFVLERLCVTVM
The settings on record: protein: recombinant; tags: N-terminal GST; dsDNA, one strand shown. In short, it runs like this:
as §1

For the next assay, the target named is T4, ETV2 (Homo sapiens, UniProt O00321 1-342).
T4 sequence: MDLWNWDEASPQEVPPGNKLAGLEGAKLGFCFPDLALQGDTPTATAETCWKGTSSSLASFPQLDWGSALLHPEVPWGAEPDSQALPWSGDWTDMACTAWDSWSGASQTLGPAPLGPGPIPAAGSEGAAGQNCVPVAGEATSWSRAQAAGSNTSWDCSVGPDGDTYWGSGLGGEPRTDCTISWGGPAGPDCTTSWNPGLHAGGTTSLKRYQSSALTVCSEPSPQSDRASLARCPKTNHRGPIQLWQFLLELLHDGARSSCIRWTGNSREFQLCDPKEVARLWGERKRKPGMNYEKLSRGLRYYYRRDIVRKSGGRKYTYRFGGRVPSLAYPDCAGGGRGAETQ
Conditions: protein: recombinant; tags: N-terminal GST; dsDNA, one strand shown. In short, it runs like this:
as §1

For a further assay, the target named is T5, ELF3 (Homo sapiens, UniProt P78545 1-371).
T5 sequence: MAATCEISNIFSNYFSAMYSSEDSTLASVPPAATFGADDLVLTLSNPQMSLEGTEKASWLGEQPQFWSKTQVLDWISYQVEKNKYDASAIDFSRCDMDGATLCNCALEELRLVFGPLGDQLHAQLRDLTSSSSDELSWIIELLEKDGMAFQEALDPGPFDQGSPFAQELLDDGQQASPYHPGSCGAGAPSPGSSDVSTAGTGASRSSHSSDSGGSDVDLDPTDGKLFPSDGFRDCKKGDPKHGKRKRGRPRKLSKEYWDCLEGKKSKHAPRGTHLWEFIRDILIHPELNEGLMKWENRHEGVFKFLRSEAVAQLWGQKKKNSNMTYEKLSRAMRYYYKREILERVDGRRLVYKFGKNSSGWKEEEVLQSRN
The settings on record: protein: recombinant; tags: N-terminal GST; dsDNA, one strand shown. Summed up: as §1

The next assay concerns the target CRX (Homo sapiens, UniProt O43186 1-299). Conditions: protein: recombinant; tags: N-terminal GST; dsDNA, one strand shown. In short, it runs like this:
as §1

A further assay concerns the target ETV1 (Homo sapiens, UniProt P50549 1-477). The settings on record: protein: recombinant; tags: N-terminal GST; dsDNA, one strand shown. Summed up: as §1
The next assay concerns the target T6, ERF (Homo sapiens, UniProt P50548 1-548).
T6 sequence: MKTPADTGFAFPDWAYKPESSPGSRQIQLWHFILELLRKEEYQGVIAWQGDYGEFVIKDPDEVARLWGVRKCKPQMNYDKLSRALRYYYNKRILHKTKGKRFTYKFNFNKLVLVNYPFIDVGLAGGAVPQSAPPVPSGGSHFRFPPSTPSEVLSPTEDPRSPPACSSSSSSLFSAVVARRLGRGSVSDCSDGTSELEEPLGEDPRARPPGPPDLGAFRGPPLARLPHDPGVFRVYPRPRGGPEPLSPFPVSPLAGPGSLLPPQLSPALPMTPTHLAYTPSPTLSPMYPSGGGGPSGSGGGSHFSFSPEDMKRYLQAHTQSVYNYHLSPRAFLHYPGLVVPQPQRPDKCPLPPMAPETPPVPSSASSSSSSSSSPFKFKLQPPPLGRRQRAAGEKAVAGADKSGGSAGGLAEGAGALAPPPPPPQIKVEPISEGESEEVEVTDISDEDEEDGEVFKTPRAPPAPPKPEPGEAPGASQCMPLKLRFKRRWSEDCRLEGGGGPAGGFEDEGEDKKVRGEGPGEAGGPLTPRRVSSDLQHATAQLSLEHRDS
The settings on record: protein: recombinant; tags: N-terminal GST; dsDNA, one strand shown. Summed up: as §1

In a further assay the target is T7, ETV3L (Homo sapiens, UniProt Q6ZN32 1-361).
T7 sequence: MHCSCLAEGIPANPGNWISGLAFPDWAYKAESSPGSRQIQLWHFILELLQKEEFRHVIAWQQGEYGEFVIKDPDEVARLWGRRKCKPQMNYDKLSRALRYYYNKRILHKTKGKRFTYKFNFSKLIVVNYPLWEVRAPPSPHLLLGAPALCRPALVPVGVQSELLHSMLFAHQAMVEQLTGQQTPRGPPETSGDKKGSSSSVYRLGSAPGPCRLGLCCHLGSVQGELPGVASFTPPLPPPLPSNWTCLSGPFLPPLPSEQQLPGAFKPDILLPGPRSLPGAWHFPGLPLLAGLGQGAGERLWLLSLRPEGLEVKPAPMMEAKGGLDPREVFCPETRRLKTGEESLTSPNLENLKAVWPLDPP
Conditions: protein: recombinant; tags: N-terminal GST; dsDNA, one strand shown. In short, it runs like this: as §1

In a further assay the target is T8, ETS2 (Homo sapiens, UniProt P15036 1-469).
T8 sequence: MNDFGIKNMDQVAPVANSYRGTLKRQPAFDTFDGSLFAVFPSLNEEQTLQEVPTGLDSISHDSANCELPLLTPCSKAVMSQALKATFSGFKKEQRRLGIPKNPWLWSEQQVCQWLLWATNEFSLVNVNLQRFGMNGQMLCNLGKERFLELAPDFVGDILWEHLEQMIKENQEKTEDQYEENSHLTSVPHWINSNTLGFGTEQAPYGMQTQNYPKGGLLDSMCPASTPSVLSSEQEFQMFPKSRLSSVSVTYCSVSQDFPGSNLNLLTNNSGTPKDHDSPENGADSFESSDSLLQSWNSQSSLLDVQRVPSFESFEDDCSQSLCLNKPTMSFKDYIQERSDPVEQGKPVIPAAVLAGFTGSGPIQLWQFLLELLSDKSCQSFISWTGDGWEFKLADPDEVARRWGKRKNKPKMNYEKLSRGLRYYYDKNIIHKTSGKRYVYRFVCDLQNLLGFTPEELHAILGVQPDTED
Conditions: protein: recombinant; tags: N-terminal GST; dsDNA, one strand shown. Summed up: as §1

The target of another assay is T9, SPDEF (Homo sapiens, UniProt O95238 1-335).
T9 sequence: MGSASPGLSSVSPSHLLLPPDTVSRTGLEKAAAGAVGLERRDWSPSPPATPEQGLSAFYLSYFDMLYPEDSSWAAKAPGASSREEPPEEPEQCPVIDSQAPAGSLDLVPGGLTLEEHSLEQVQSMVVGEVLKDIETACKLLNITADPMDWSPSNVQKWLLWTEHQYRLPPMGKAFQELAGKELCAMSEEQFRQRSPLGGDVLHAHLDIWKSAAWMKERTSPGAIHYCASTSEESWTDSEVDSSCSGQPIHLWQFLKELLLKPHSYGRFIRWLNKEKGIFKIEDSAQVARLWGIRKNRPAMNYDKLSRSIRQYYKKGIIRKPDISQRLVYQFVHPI
Conditions: protein: recombinant; tags: N-terminal GST; dsDNA, one strand shown. In short, it runs like this: as §1

The target in the next assay is T10, ETV7 (Homo sapiens, UniProt Q9Y603 1-341).
T10 sequence: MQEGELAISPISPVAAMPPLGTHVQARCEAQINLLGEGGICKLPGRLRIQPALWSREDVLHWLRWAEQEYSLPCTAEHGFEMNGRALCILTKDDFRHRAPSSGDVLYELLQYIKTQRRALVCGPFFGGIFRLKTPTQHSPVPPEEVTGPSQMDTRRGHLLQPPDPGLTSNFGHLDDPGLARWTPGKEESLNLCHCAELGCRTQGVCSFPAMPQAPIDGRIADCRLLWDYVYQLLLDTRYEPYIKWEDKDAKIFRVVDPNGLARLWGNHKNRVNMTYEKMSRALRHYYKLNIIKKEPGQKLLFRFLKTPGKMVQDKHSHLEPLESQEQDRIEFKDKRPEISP
The settings on record: protein: recombinant; tags: N-terminal GST; dsDNA, one strand shown. Summed up:
as §1

In the next assay the target is T11, ELF5 (Homo sapiens, UniProt Q9UKW6-2 1-255).
T11 sequence: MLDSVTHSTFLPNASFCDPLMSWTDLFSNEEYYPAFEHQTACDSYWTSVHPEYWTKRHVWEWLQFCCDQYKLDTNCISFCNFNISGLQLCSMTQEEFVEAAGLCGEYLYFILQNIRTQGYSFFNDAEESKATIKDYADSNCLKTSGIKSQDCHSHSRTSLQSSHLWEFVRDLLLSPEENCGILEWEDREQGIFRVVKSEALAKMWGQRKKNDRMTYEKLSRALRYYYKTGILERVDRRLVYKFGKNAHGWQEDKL
The settings on record: protein: recombinant; tags: N-terminal GST; dsDNA, one strand shown. Summed up:
as §1

The next assay addresses T12, ETV3 (Homo sapiens, UniProt P41162-2 1-143).
T12 sequence: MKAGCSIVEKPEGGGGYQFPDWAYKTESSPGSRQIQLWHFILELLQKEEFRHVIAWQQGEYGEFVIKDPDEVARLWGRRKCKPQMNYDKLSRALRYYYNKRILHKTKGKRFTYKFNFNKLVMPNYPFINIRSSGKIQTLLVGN
Conditions: protein: recombinant; tags: N-terminal GST; dsDNA, one strand shown. In short, it runs like this: as §1

The next assay deals with ETV6 (Homo sapiens, UniProt P41212 1-452). Conditions: protein: recombinant; tags: N-terminal GST; dsDNA, one strand shown. In short, it runs like this: as §1

Our source for the binding signal values is publication PMC7862700, “An all-to-all approach to the identification of sequence-specific readers for epigenetic DNA modifications on cytosine”.

ETV5, sequence (P41161 whole entry): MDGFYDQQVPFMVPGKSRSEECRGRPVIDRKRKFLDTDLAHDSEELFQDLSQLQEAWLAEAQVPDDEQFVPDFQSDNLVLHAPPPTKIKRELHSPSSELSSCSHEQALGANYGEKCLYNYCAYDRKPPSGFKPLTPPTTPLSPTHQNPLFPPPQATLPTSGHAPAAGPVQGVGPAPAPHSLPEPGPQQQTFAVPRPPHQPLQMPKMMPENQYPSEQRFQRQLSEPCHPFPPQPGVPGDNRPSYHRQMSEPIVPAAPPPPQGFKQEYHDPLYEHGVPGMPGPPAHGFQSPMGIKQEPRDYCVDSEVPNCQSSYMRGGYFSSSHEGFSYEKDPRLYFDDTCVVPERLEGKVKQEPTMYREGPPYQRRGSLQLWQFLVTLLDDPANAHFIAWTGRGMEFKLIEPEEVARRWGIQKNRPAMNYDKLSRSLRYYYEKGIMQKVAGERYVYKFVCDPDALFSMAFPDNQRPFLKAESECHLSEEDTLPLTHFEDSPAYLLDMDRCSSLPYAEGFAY
ETV6, sequence (P41212 whole entry): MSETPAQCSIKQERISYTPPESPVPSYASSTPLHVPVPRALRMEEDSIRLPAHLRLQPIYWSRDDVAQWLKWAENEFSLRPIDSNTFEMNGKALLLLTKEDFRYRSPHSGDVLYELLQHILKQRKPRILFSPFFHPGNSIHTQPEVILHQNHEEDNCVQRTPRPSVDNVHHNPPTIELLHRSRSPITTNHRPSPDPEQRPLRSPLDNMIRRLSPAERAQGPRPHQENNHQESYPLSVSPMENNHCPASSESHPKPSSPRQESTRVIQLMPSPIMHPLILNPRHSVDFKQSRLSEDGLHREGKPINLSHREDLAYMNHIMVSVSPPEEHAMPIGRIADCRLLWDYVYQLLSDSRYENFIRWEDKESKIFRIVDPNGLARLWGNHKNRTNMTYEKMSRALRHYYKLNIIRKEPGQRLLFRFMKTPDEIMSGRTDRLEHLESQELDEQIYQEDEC
ELF4, sequence (Q99607 whole entry): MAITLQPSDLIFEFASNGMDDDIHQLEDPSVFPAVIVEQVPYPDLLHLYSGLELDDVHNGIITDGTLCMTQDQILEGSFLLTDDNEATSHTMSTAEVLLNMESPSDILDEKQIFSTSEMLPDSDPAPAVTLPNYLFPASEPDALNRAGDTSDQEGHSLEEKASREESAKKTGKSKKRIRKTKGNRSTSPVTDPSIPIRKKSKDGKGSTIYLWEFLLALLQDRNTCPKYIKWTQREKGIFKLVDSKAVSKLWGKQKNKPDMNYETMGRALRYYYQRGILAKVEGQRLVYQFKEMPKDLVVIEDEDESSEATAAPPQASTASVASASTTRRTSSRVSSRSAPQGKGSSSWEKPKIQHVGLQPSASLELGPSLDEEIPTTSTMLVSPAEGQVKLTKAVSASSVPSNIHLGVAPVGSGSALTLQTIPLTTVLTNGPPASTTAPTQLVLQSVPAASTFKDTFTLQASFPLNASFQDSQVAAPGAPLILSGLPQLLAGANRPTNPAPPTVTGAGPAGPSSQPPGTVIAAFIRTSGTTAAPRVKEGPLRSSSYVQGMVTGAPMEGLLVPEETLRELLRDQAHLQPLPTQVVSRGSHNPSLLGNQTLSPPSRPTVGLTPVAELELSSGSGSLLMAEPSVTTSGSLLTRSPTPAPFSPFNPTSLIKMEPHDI
CRX, sequence (O43186 whole entry): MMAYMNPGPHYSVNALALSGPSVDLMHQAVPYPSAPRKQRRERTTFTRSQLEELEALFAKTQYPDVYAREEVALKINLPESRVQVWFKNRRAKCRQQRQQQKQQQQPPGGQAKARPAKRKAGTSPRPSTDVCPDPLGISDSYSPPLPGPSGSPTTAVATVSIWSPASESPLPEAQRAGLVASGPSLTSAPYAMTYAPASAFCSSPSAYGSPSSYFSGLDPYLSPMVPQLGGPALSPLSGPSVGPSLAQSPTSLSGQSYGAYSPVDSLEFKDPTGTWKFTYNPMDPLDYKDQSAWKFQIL
ETV1, sequence (P50549 whole entry): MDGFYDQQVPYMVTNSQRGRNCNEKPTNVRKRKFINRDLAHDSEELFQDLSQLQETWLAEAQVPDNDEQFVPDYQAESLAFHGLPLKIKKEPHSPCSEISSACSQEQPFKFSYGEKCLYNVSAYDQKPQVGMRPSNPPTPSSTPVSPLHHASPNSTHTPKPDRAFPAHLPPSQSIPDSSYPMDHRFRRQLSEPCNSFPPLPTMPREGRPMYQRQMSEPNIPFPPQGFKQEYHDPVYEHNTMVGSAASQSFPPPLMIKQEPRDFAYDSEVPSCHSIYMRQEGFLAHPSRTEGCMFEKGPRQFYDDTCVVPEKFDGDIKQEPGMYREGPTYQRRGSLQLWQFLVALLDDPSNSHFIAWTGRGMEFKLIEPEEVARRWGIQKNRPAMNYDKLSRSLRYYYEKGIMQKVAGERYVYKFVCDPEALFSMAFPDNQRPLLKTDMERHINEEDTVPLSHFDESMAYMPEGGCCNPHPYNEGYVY
HSF1, sequence (Q00613 whole entry): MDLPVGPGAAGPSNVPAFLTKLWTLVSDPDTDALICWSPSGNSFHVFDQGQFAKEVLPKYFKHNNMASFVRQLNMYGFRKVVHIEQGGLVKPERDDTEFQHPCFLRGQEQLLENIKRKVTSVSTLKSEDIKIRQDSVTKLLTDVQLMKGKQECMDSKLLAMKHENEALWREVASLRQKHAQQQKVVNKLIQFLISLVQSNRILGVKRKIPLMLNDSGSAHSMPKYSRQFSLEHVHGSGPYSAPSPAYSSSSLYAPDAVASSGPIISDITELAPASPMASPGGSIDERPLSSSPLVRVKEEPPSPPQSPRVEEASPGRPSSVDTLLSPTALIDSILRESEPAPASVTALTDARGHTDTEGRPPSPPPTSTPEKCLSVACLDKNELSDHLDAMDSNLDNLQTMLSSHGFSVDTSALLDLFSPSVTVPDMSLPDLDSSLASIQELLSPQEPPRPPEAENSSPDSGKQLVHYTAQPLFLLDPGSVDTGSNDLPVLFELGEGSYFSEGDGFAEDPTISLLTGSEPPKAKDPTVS

Turning to TATATA, the binding signal in the assay with FEV was 1.21 fold enrichment (6-mer frequency, TF over GST control); in the assay with ETV5, 1.28 fold enrichment (6-mer frequency, TF over GST control); with HSF1, 1.42 fold enrichment (6-mer frequency, TF over GST control); with SPIC, 1.21 fold enrichment (6-mer frequency, TF over GST control); with ELF4, 1.31 fold enrichment (6-mer frequency, TF over GST control); with ELK4, 1.38 fold enrichment (6-mer frequency, TF over GST control). Also, the binding signal is 1.08 fold enrichment (6-mer frequency, TF over GST control) with ETV2; 1.35 fold enrichment (6-mer frequency, TF over GST control) in the assay with ELF3; 1.63 fold enrichment (6-mer frequency, TF over GST control) with CRX; 1.18 fold enrichment (6-mer frequency, TF over GST control) in the assay with ETV1; 1.24 fold enrichment (6-mer frequency, TF over GST control) in the assay with ERF; 1.23 fold enrichment (6-mer frequency, TF over GST control) in the assay with ETV3L. Besides, the binding signal in the assay with ETS2 is 1.31 fold enrichment (6-mer frequency, TF over GST control); with SPDEF it was 1.35 fold enrichment (6-mer frequency, TF over GST control); in the assay with ETV7 it was 1.27 fold enrichment (6-mer frequency, TF over GST control); with ELF5, 1.23 fold enrichment (6-mer frequency, TF over GST control); in the assay with ETV3, 1.34 fold enrichment (6-mer frequency, TF over GST control); in the assay with ETV6, 1.28 fold enrichment (6-mer frequency, TF over GST control).
